In PubChem BioAssay (NCI):
Compounds without any hit were thinned out: in the full panel of roughly 83,000, 20% have a hit.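 Treatment: one concentration, 48 hours, 96-well format. Scoring: percent growth, with anything below 10 considered active.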 Values without a mark were called inactive. The source made the active and inactive calls.

System: HCT-116 colon
Assay: NCI-60 one-dose screen, 48 h (100 = growth as untreated, 0 = no growth, -100 = all killed)
Conditions: 10 µM unless noted

SMILES | growth
COc1ccc(-c2cc(-c3ccc(OC)cc3)nc(NCCCNc3ccnc4cc(Cl)ccc34)n2)cc1 | -84.9% (active)
Cn1cc(/C=C2/C(=O)Nc3ccccc32)c2ccccc21 | 90.4%
CC[C@H](CC[C@@H](C)[C@H]1CC[C@H]2[C@@H]3CC[C@@H]4CC(=O)/C(=C\c5ccncc5)C[C@]4(C)[C@H]3CC[C@]12C)C(C)C | 103%
CCOC(=O)c1c(-c2ccc(Cl)cc2)c(C#N)c2c(C#N)c(N)nn2c1N | 59.5%
CC1O[C@@H]2C[C@@](O)([C@H]1O)n1c3ccccc3c3c4c(c5c6ccccc6n2c5c31)C(=O)NC4=O (stereo not given in full) | 15.6%
O=C1Nc2ccccc2/C1=C/c1cn(C[C@@H](O)Cn2c3ccccc3c(=O)c3ccccc32)c2ccccc12 | 57.7%
Cc1cscc(C)c1=S | 61.2%
Clc1nccc2c(-c3csc(-c4c[nH]c5ccccc45)n3)c[nH]c12 | 39.7%
Cc1ccc2[nH]c(-c3ccc(S(C)(=O)=O)cc3)c(/C=N/N=C(N)N)c2c1 | 24.4%
Nc1n[nH]c2ccc([C@@H]3Nc4cc5[nH]ncc5cc4[C@H]4C5CCC(C5)[C@@H]34)cc12 (stereo not given in full) | 8.92% (active)
Cc1[nH]c(C(=O)Nc2ccc(C(N)=O)cc2NC(C)C)c(Cl)c1Cl | 81%
COc1cc(C(=O)/C=C/c2ccc(N3CCN(C)CC3)cc2)cc(OC)c1OC | 104%
C#CCn1cnc2c(Nc3cccc(NC(=O)CCl)c3)ncnc21 | 12.9%
CC1=CCC[C@@H]2C1(C)CC[C@H](C)[C@@]2(C)CC1=CC(=O)C(SC(C)(C)C)=CC1=O (stereo not given in full) | 64%
C/C(=N\Nc1nc(C)cs1)c1cc2ccccc2o1 | 79.3%
COc1ccc(C2C(C#N)=C(N)Oc3c2sc2c(Br)cccc32)cc1 (stereo not given) | 22.4%
C#Cc1cccc(Oc2ccc(NC(=O)CCl)cc2)c1 | -0.801% [8.25 µM] (active)
O=C1CCC(C(=O)NN(c2ccccc2)c2ccccc2)N1 (stereo not given) | 15.5%
CCC(CC)(N(CC(=O)O)CC(=O)O)C(CC)(CC)N(CC(=O)O)CC(=O)O | 110%
CCCCN1C(=O)/C(=c2\sc3n(c2=O)NC2C(N=3)N(CC)C(=O)N2CC)c2ccccc21 (stereo not given) | 13.1%

SMILES | growth
COc1ccc(C(c2cc(OC)c(OC)c(OC)c2)N2CCCC2)cc1 (stereo not given) | 62.3%
Cc1ccc(C(=O)c2ccc(CC(=O)N/N=C/c3ccc(O)cc3O)n2C)cc1 | 34.9%
COc1ccc(NC(=O)c2sc3nc4c(cc3c2N)CCCC4)cc1 | 30.3%
COc1cc2c3c(c1O)-c1ccccc1[C@@H]1OC(=O)N(CC2)[C@H]31 | 99.3%
Cc1cccc(-n2c(C)nc3ccc(N4CCCNC4=O)cc3c2=O)c1 | 102%
CCN(CC)CCCNCc1cc(-c2ccccc2)nc2cc(Cl)ccc12 | -16.5% (active)
Cn1c(O)c(C(/C=C/c2ccccc2)=Nc2ccccc2N)c(=O)n(C)c1=O | 56.7%
CC1COCC(C)N1C1=C(Cl)C(=O)c2ccccc2C1=O (stereo not given) | -9.39% (active)
CC(C)(C)c1cc(C=Nc2cccc(C(F)(F)F)c2)c(O)c(C(C)(C)C)c1 | 94.1%
Cn1cc(-c2csc(-c3cn(C(=O)OC(C)(C)C)c4ccccc34)n2)c2ccnc(Cl)c21 | 30%
CN1CCCc2cc(/C=C3/SC(=S)N(CCc4ccc(O)cc4)C3=O)ccc21 | 89.3%
COC(=O)C1=C(C)NC(C)=C(C(=O)OCC(C)C)C1c1ccccc1[N+](=O)[O-] (stereo not given) | 30.1%
COc1ccc(OC)c(-c2cn3nc(-c4c[nH]c5ccc(Br)cc45)sc3n2)c1 | 13.2%
Clc1nn2c(Cn3cnc4c(NCc5ccccc5)ncnc43)nnc2c2ccccc12 | 21.9%
N#Cc1c(-c2ccccc2)nc2c(c(-c3ccccc3)nn2-c2ccccc2)c1-c1ccc(N2CCOCC2)cc1 | 65.5%
CC(O)c1ncc(/C=C2\SC(=S)N(Cc3ccccc3)C2=O)s1 (stereo not given) | 96%
O=C(Nc1ccccc1O)c1ccccc1Nc1ccnc(C(F)(F)F)c1 | 84.2%
O=C(Cn1nnc([N+](=O)[O-])n1)c1ccccc1 | 60%
Cc1ccc(-c2nc(C(Cl)Cl)nc3cc(C)nn23)cc1 | 6.95% (active)
O=C(N/N=C/c1ccc([N+](=O)[O-])cc1)c1ccc2nc(-c3ccc(Cl)cc3)[nH]c2c1 | 14.6%

System: HCC-2998 colon
Assay: as above
Conditions: 10 µM unless noted

SMILES | growth
COc1ccc(-c2cc(-c3ccc(OC)cc3)nc(NCCCNc3ccnc4cc(Cl)ccc34)n2)cc1 | -56.4% (active)
Cn1cc(/C=C2/C(=O)Nc3ccccc32)c2ccccc21 | 98.2%
CC[C@H](CC[C@@H](C)[C@H]1CC[C@H]2[C@@H]3CC[C@@H]4CC(=O)/C(=C\c5ccncc5)C[C@]4(C)[C@H]3CC[C@]12C)C(C)C | 104%
CCOC(=O)c1c(-c2ccc(Cl)cc2)c(C#N)c2c(C#N)c(N)nn2c1N | 83.6%
CC1O[C@@H]2C[C@@](O)([C@H]1O)n1c3ccccc3c3c4c(c5c6ccccc6n2c5c31)C(=O)NC4=O (stereo not given in full) | 73.4%
O=C1Nc2ccccc2/C1=C/c1cn(C[C@@H](O)Cn2c3ccccc3c(=O)c3ccccc32)c2ccccc12 | 76.1%
Cc1cscc(C)c1=S | 103%
Clc1nccc2c(-c3csc(-c4c[nH]c5ccccc45)n3)c[nH]c12 | 63.7%
Cc1ccc2[nH]c(-c3ccc(S(C)(=O)=O)cc3)c(/C=N/N=C(N)N)c2c1 | 74%
Nc1n[nH]c2ccc([C@@H]3Nc4cc5[nH]ncc5cc4[C@H]4C5CCC(C5)[C@@H]34)cc12 (stereo not given in full) | 18.1%
Cc1[nH]c(C(=O)Nc2ccc(C(N)=O)cc2NC(C)C)c(Cl)c1Cl | 108%
COc1cc(C(=O)/C=C/c2ccc(N3CCN(C)CC3)cc2)cc(OC)c1OC | 101%
C#CCn1cnc2c(Nc3cccc(NC(=O)CCl)c3)ncnc21 | 77.6%
CC1=CCC[C@@H]2C1(C)CC[C@H](C)[C@@]2(C)CC1=CC(=O)C(SC(C)(C)C)=CC1=O (stereo not given in full) | 96.8%
C/C(=N\Nc1nc(C)cs1)c1cc2ccccc2o1 | 112%
COc1ccc(C2C(C#N)=C(N)Oc3c2sc2c(Br)cccc32)cc1 (stereo not given) | 56.8%
C#Cc1cccc(Oc2ccc(NC(=O)CCl)cc2)c1 | 83% [8.25 µM]
O=C1CCC(C(=O)NN(c2ccccc2)c2ccccc2)N1 (stereo not given) | 110%
CCC(CC)(N(CC(=O)O)CC(=O)O)C(CC)(CC)N(CC(=O)O)CC(=O)O | 98.1%
CCCCN1C(=O)/C(=c2\sc3n(c2=O)NC2C(N=3)N(CC)C(=O)N2CC)c2ccccc21 (stereo not given) | 64.1%

SMILES | growth
COc1ccc(C(c2cc(OC)c(OC)c(OC)c2)N2CCCC2)cc1 (stereo not given) | 89.1%
Cc1ccc(C(=O)c2ccc(CC(=O)N/N=C/c3ccc(O)cc3O)n2C)cc1 | 59.6%
COc1ccc(NC(=O)c2sc3nc4c(cc3c2N)CCCC4)cc1 | 52.8%
COc1cc2c3c(c1O)-c1ccccc1[C@@H]1OC(=O)N(CC2)[C@H]31 | 96.8%
Cc1cccc(-n2c(C)nc3ccc(N4CCCNC4=O)cc3c2=O)c1 | 109%
CCN(CC)CCCNCc1cc(-c2ccccc2)nc2cc(Cl)ccc12 | -29.1% (active)
Cn1c(O)c(C(/C=C/c2ccccc2)=Nc2ccccc2N)c(=O)n(C)c1=O | 90%
CC1COCC(C)N1C1=C(Cl)C(=O)c2ccccc2C1=O (stereo not given) | 101%
CC(C)(C)c1cc(C=Nc2cccc(C(F)(F)F)c2)c(O)c(C(C)(C)C)c1 | 108%
Cn1cc(-c2csc(-c3cn(C(=O)OC(C)(C)C)c4ccccc34)n2)c2ccnc(Cl)c21 | 83.5%
CN1CCCc2cc(/C=C3/SC(=S)N(CCc4ccc(O)cc4)C3=O)ccc21 | 106%
COC(=O)C1=C(C)NC(C)=C(C(=O)OCC(C)C)C1c1ccccc1[N+](=O)[O-] (stereo not given) | 83.5%
COc1ccc(OC)c(-c2cn3nc(-c4c[nH]c5ccc(Br)cc45)sc3n2)c1 | 27.2%
Clc1nn2c(Cn3cnc4c(NCc5ccccc5)ncnc43)nnc2c2ccccc12 | 56.1%
N#Cc1c(-c2ccccc2)nc2c(c(-c3ccccc3)nn2-c2ccccc2)c1-c1ccc(N2CCOCC2)cc1 | 107%
CC(O)c1ncc(/C=C2\SC(=S)N(Cc3ccccc3)C2=O)s1 (stereo not given) | 120%
O=C(Nc1ccccc1O)c1ccccc1Nc1ccnc(C(F)(F)F)c1 | 107%
O=C(Cn1nnc([N+](=O)[O-])n1)c1ccccc1 | 102%
Cc1ccc(-c2nc(C(Cl)Cl)nc3cc(C)nn23)cc1 | -69.3% (active)
O=C(N/N=C/c1ccc([N+](=O)[O-])cc1)c1ccc2nc(-c3ccc(Cl)cc3)[nH]c2c1 | 14.9%
